Assay outcomes: PubChem BioAssay, Johns Hopkins Ion Channel Center
KCNQ2 block – rat KCNQ2 potassium channel inhibitors, primary screen, cell-based, CHO-K1, FluxOR thallium flux, B-score; Potassium voltage-gated channel subfamily KQT member 2 (Rattus norvegicus), O88943; 1.1% of 310,000 active; B-score at 10 µM; AID 2156, 2009; 20 min; active compounds read low;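 active means fluorescence ratio B-score at most minus 3 library SDs, with starting brightness B-score within 2 library SDs, cut at about -5.5 in these data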
KCNQ2 pot – potentiators of rat KCNQ2 potassium channel | CHO-K1 KCNQ2, FluxOR thallium flux fluorescence; active compounds read high | 0.54% of 310,000 active | Potassium voltage-gated channel subfamily KQT member 2 (Rattus norvegicus), O88943 | AID 2239, 2010 | B-score at 10 µM;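 active means fluorescence ratio B-score at least 3 SD of library B-scores, with initial fluorescence B-score within 3 of them, cut at about 5.3 in these data; same plate scores as AID 2156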;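 further: B-score of peak minus minimum over baseline fluorescence ratio after K+ and Tl+ stimulus; positive B-score means potentiation of KCNQ2 with more thallium influx and brighter signal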
* = called active by the depositor; i = inactive; nt = no result shown. Only some compounds are listed: those with a hit (about 1.6% of all), similar ones and a draw of the others.

SMILES | KCNQ2 block | KCNQ2 pot
COc1ccc(-c2noc(-c3cccnc3)n2)cc1OC | i | nt
COc1ccc(OC)c(NC(=S)N2CCC(C(O)(c3ccccc3)c3ccccc3)CC2)c1 | i | 5.9*
COCC(=O)NC1CC(C)(C)Cc2c1cnn2-c1ccc(F)cc1 (centres undefined) | i | 0.53
CC(C)[C@H](NC(=O)N1c2ccccc2NC(=O)[C@@H]1C(C)C)C(=O)N[C@@H](Cc1c[nH]c2ccccc12)C(=O)O | i | 0.77
COCCn1c(C)cc(C(=O)CSc2nc(C)cc(C)c2C#N)c1C | i | nt
COc1ccc(CCNCC(O)c2ccccc2)cc1 (centres undefined) | i | 0.85
Cc1cccc(OCc2nnc(SCC(=O)N(C(C)C)C(C)C)n2Cc2ccco2)c1C | -7.7* | -7.7
O=C(Cc1csc(NC(=O)c2ccc(F)cc2)n1)NO | -5.7* | -5.7
CC(Nc1ncnc2ccccc12)c1ccccc1 (centres undefined) | i | 2.4
O=C(/C=C/c1cccc(F)c1)N(c1ccccn1)C1CCCCC1 | i | nt
CCCc1nc(SCC(=O)NCc2ccco2)c2c(=O)n(C)c(=O)n(C)c2n1 | i | 2.5
CCOC(=O)c1cnn(-c2ccccc2)c1-c1ccncc1 | i | nt
CCc1ccc(CN2CCC(C(=O)Nc3ccc(Oc4ccccc4)nc3)CC2)o1 | i | 0.37
COc1cccc(C(=O)Nc2ccc(NC(C)=O)cc2)c1 | i | nt
COc1ccc(CC(=O)Nc2ccccc2C(=O)N2CCCC2)cc1 | i | nt
Cc1ccc(S(=O)(=O)N[C@H](C(=O)OCC(=O)N2N=C(c3ccc(Cl)cc3)CC2c2ccco2)C(C)C)cc1 (some centres undefined) | -6.1* | -6.1
CCCCn1c(-c2cccs2)nc2oc3ccccc3c(=O)c2c1=O | i | 0.86
CC1=CC(C)(C)N(C(=O)c2ccccc2)c2ccccc21 | -5.6* | -5.6
c1ccc(-c2onc(-c3ccco3)c2-c2ccc3c(c2)OCO3)cc1 | -5.9* | -5.9
COC(=O)Cc1ccc(NC(=S)N2CCCC(CO)C2)cc1 (centres undefined) | i | 1
O=C(COc1c(Br)cc(Br)c2cccnc12)N1CCCCC1 | i | 4.6
O=C(CCC1CCCCC1)Nc1ccccc1O | i | 4.5
CCOc1ccccc1NC(=O)C(OC(=O)c1ccc(CC)cc1)c1ccccc1 (centres undefined) | -6.4* | -6.4
CCCCSCCCNC(=O)Nc1ccc(CC)cc1 | i | 5.6*
CC1=CC(C)(C)N2C(=O)C3(SCC(=O)N3c3ccc(F)cc3)c3cc(C)cc1c32 (centres undefined) | -6* | -6
SMILES | KCNQ2 block | KCNQ2 pot
COc1ccc(/C=N/N=C/c2ccc(OC)c(OC)c2)cc1OC | i | 0.43
COc1ccccc1C(=O)NNC(=S)NC(=O)c1cccs1 | i | nt
CC(C)=CCc1c(-c2ccc(O)cc2O)oc2cc3c(c(O)c2c1=O)C=CC(C)(C)O3 | i | nt
COc1ccc(C2(C(=O)NCCc3ccccc3)CCCC2)cc1 | i | nt
O=C(CNC(=O)c1cc(S(=O)(=O)N2CCCCC2)ccc1N1CCOCC1)Nc1ccc(F)c(F)c1 | i | nt
COc1ccc(S(=O)(=O)N2CCc3ccccc32)cc1C(=O)Nc1ccc(C(N)=O)cc1 | i | nt
O=C(NC1CCCN(CCc2ccccc2)C1)C1CCCC1 (centres undefined) | -6.8* | -6.8
CC(C)Cc1cc(C(C)(C)C)ccc1OC(=S)N(C)C | -7.8* | -7.8
CCOc1ccccc1NC(=O)C(NCC1CCCCC1)c1ccccc1 (centres undefined) | -5.8* | -5.8
NC[C@@H]1O[C@H](C23CC4CC(CC(C4)C2)C3)Cc2c1ccc(O)c2O | -5.8* | -5.8
CNc1c(NS(=O)(=O)c2ccc3c(c2)CCCC3)c(=O)oc2ccccc12 | i | 0.15
Clc1ccccc1CSc1snnc1-c1ccccc1 | -5.5* | -5.5
COc1ccc2c(O)c(-c3c(C)cc(C)cc3C)c(=O)[nH]c2c1 | i | nt
CC(=O)Nc1ccc(S(=O)(=O)NCC(=O)OCC(=O)N2CCCc3ccccc32)cc1 | i | 0.6
COc1cccc(OC)c1OCCCOc1c(OC)cccc1OC | i | nt
Fc1ccc(CNC2CCN(Cc3ccccc3)CC2)cc1 | i | nt
Cc1csc2ncnc(N3CCN(C(=S)Nc4ccc(F)cc4F)CC3)c12 | i | 2.3
CCN(C(=O)c1cc2c(=O)[nH]c3ccc(C)cc3c2s1)c1ccccc1C | i | 0.05
O=C(OCC#CCSc1nnc(-c2cccc3ccccc23)o1)c1cccs1 | -5.8* | -5.8
COc1ccc(OCC(O)CNC(C)c2ccccc2)cc1 (centres undefined) | i | 0.41
OC1(c2ccc(Cl)cc2)CN(c2ccccc2)C2=[N+]1CCS2 (centres undefined) | -7.2* | -7.2
CC(C)OCCCn1c(=O)c2ccccc2n2c(CCC(=O)NC3CCN(Cc4ccccc4)CC3)nnc12 | -6* | -6
C(=C\c1ccccc1)/CSc1nnc(-c2ccccc2)n1Cc1ccco1 | -5.9* | -5.9
Cc1ccc(OCC(=O)N2N=C(C(F)(F)F)CC2(O)C(C)(C)C)cc1C (centres undefined) | i | nt
O=C(CNC(=O)N1CC(=O)Nc2ccccc21)NCc1ccccc1Cl | i | 0.19
SMILES | KCNQ2 block | KCNQ2 pot
COc1ccc(-c2cn(-c3ccccc3)nc2C(=O)O)cc1OC | i | 0.53
COc1c(C)cc(C(=O)C2CCCN(C(=O)CCc3scnc3C)C2)cc1C (centres undefined) | i | nt
CS(=O)(=O)c1ccccc1C(=O)N(CCc1ccccc1)Cc1ccccc1 | -5.6* | -5.6
CC(O)CNc1nc2ccccc2n1CC(=O)NCCc1ccc(Cl)cc1 (centres undefined) | i | nt
O=C(NC(=S)NNC(=O)c1cccs1)c1ccccc1 | i | nt
O=C(NC(Cc1c[nH]c2ccccc12)C(=O)N/N=C/c1cccc2ccccc12)c1cccs1 (centres undefined) | -8.1* | -8.1
Cc1ccc(-c2cc(C(=O)N(C)Cc3cnn(C)c3C)c3cc(Br)ccc3n2)cc1 | i | nt
COC(=O)COc1ccc(C(C2C(=O)CC(C)(C)CC2=O)C2C(=O)CC(C)(C)CC2=O)cc1 | i | 0.08
COC(=O)c1c(C(=O)OC)c(-c2ccc(C(C)(C)C)cc2)n2c1CS(=O)C2 (centres undefined) | -8* | -8
C/C(CC(=O)NC12CC3CC(CC(C3)C1)C2)=N\NC(=O)c1ccc(C)cc1 | i | nt
CN(Cc1ccccc1)S(=O)(=O)c1ccc(Cl)nc1 | i | nt
COc1ccc(NC(=O)CSc2nc3ccccc3c(=O)n2CCCC(=O)NCC2CCCO2)c(OC)c1 (centres undefined) | i | 4.5
CSc1ccc(CN2CCN(S(=O)(=O)Cc3ccccc3)CC2)cc1 | i | nt
COCC1CCN(C(=O)c2cc(COc3ccc4c(c3)CCCC4)on2)C1 (centres undefined) | i | 0.7
COc1ccc(NC2CCCN(C(=O)COc3ccc(Cl)cc3C)C2)cc1OC (centres undefined) | -6.1* | -6.1
O=C(Nc1ccc(S(=O)(=O)Nc2ncccn2)cc1)C1=COCCO1 | i | 0.29
Cc1ccc(C2C(C#N)=C(N)SC(N)=C2C#N)o1 | i | 0.54
CCOC(=O)CNc1c(-c2ccc(O)cc2)nc2ccccn12 | i | nt
CCOC(=O)c1ccc(NC(=S)N(CCCN2CCCC(C)C2)Cc2ccco2)cc1 (centres undefined) | i | nt
